# Source: PubChem
# Dicer processing: human Dicer pre-microRNA cleavage inhibition. Q9UPY3. cat-ELCCA pre-miR-21 Dicer processing, chemiluminescence; active compounds read high. z-score at 25 µM. 6% of 47,000 active. AID 1347074; in the data active = z-score above about 3, passing the limit was not always enough;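 also: higher signal means more uncleaved substrate so more Dicer inhibition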
# Numbers stand for hits; . = inactive. Only a selection was taken, and hits are over-represented in it overall.
SMILES,Dicer processing
CC(C)c1ccc2c(c1)CCC1C(C)(CNC(=O)/C=C/C(=O)O)CCCC21C (configuration not stated),.
C=CCN1C(=O)C2(/C(=C(/O)c3ccc(OCC)cc3)C(=O)C(=O)N2CCN(C)C)c2ccccc21 (configuration not stated),.
CSC1=N/C(=C\N(C)C)C(=O)N1CCOc1ccc(Cl)cc1,3.34
O=c1oc2ccccc2n1Cc1ccccc1Cl,4.9
COc1ccc(/C(O)=C2/C(=O)C(=O)N(c3cccc(C(=O)O)c3)C2c2ccccc2)cc1 (configuration not stated),.
CCCOc1ccc(C2c3c(oc4ccc(F)cc4c3=O)C(=O)N2CCCN(C)C)cc1 (configuration not stated),.
Cc1cc(Cl)c(OC(=O)c2c(Cl)cccc2Cl)c(Cl)c1,.
O=C1NC(c2ccccc2OCc2ccccc2)Nc2sc3c(c21)CCCC3 (configuration not stated),.
Cc1ccc(Cl)cc1N1C(=O)CC(C)(C)CC1=O,.
CC1CC(NC(=S)Nc2ccc(I)cc2F)CC(C)(C)C1 (configuration not stated),.
Cc1nc2c(cnn2-c2ccccc2)c(=O)n1NC(=O)Nc1ccc(Cl)c(Cl)c1,4.7
Cc1c(CC(=S)N2CCOCC2)sc2ccccc12,.
COC(=O)c1sccc1NC(=O)CC1C(=O)NCCN1C(=O)NS(=O)(=O)c1ccc(C)cc1 (configuration not stated),.
CCOC(=O)/C(C#N)=C/Nc1cnc(N(C)C)c(C(F)(F)F)c1,.
CC(=O)NC(Nc1cccc(F)c1)(C(F)(F)F)C(F)(F)F,.
CC(C)c1ccc(S(=O)(=O)N(C(=O)c2cccnc2)c2ccc3oc(=O)sc3c2)cc1,.
CCOc1cc(C2c3c(oc4ccccc4c3=O)C(=O)N2c2nc(C)c(C(=O)OC)s2)ccc1O (configuration not stated),.
O=[N+]([O-])C1=Cc2cc(Cl)cc(Cl)c2OC1c1ccc(F)cc1 (configuration not stated),5.21
Cc1ccc(Cl)cc1NCN1C(=O)CNC1=S,.
Nc1ccccc1SC1CC(=O)N(c2c(F)cccc2Cl)C1=O (configuration not stated),.
Cc1nn(C(=O)c2ccccc2)c(C)c1Sc1nnnn1-c1ccccc1,.
O=C1N(CN2CCN(C(c3ccccc3)c3ccccc3)CC2)c2ccccc2C12OCCO2,.
CCc1ccc(CN(C)CCc2ccccn2)cc1,.
O=c1nc(SCc2c(Cl)cccc2Cl)nc(-c2ccc(Cl)cc2)[nH]1,5.89
CC(C)(C)OC(=O)/C(C#N)=C/C1CCCCC1,.
SMILES,Dicer processing
CCCS(=O)(=O)C/C(N)=N/OS(=O)(=O)c1ccc(F)cc1F,.
CCCCn1c(CSCc2ccc(Cl)cc2)cn(-c2nnc(C(C)(C)C)s2)c1=O,.
O=C1Nc2ccc(Br)cc2C12OCCCO2,.
CCNC(=O)C(NC(=O)OC(C)(C)C)C(C)OCc1ccccc1 (configuration not stated),4.72
CC(C)(C)c1ccc(S(=O)(=O)N(C(=O)c2cccnc2)c2ccc3oc(=O)sc3c2)cc1,4.56
CCN1C(=O)C2(/C(=C(/O)c3ccccc3)C(=O)C(=O)N2CCCN(C)C)c2ccccc21 (configuration not stated),3.6
COc1ccc(C(=O)c2sc3nc(-c4ccc(OC)cc4)ccc3c2N)cc1,.
COc1ccccc1OCC(=O)N(Cc1cccs1)C1CCS(=O)(=O)C1 (configuration not stated),.
CCCCSc1nnc2c(n1)OC(C)=Nc1ccc(Br)cc1-2,.
COc1ccccc1OCCn1cc(C(=O)O)c2ccccc21,.
O=[N+]([O-])c1c(Sc2ccc(Cl)cc2)ccc2nsnc12,.
Cc1ccc(Nc2c([N+](=O)[O-])sc3ccccc23)cc1,.
C=CCc1c(C)nc(SCC(=O)c2cccs2)[nH]c1=O,.
COc1ccc(C2/C(=C(\O)c3ccc(F)cc3)C(=O)C(=O)N2Cc2cccnc2)cc1 (configuration not stated),.
COc1cc(OC)c(C(F)(F)F)cc1NCN1C(=O)CCC1=O,.
O=c1ccccn1CCOc1ccc(Cl)cc1,.
COc1ccc(NS(=O)(=O)c2ccc(NS(=O)(=O)c3ccc(Cl)cc3)cc2)cc1,.
Cc1nc2c(cnn2-c2ccccc2)c(=O)n1/N=C/c1ccccc1,.
COCCCn1c(SCC(=O)NN)nnc1-c1ccc(C(C)(C)C)cc1,.
CCc1ccc(-c2cn3c4ccccc4nc3n2CCO)cc1,.
N/C(=N\O)c1c(Cl)cccc1Cl,.
Clc1ccc(-c2nn3c(-c4ccccc4)nnc3s2)cc1,3.1
COC(=O)CCC(=O)Nc1ccc(C)cc1,.
COc1ccccc1-c1c(C)c(CC(C)C)nc(N)c1C#N,.
Nc1c(-c2nn[nH]n2)cnn1-c1ccc(Cl)cc1Cl,.
SMILES,Dicer processing
COc1cccc2c1OC(c1cccnc1)N1N=C(c3ccccc3O)CC21 (configuration not stated),.
CC1=C(C(=O)OCC2CCCO2)C(c2ccccc2OCc2ccccc2)C2=C(CCCC2=O)N1 (configuration not stated),3.6
Cc1cc(NS(=O)(=O)c2ccc(F)c(Cl)c2)no1,.
COC(=O)c1scc(NS(=O)(=O)c2cccc(C(F)(F)F)c2)c1C(=O)OC,.
CCCCC1(CNc2ccc(C)c([N+](=O)[O-])c2)C(=O)N(c2ccccc2)N(c2ccccc2)C1=O,.
COC(=O)c1scc(Br)c1OC(=O)c1ccc(C(C)(C)C)cc1,.
CCCCCCN1C(=O)C(=O)c2ccccc21,.
CCSc1cc(C(F)(F)F)nc2c(Br)c(C(C)(C)C)nn12,.
Cc1ccc(NS(=O)(=O)c2cccs2)cc1,.
CCCOC(=O)C1=C(C)NC2=C(C(=O)CC(C)(C)C2)C1c1ccc(OC(C)=O)cc1 (configuration not stated),.
Fc1cccc(CN2CCN(C3CCCCC3)CC2)c1,.
FC(F)(F)c1cc(Oc2ccccc2)c2cccc(Br)c2n1,.
CC(C)(C)OC(=O)NCCNC(=O)C1CCN(c2nccc(C(F)(F)F)n2)CC1,.
CC1CCc2c(sc3nnn(CC(=O)NC4CCCCC4)c(=O)c23)C1 (configuration not stated),.
O=C1C2ON(c3ccccc3)C(c3cccnc3)C2C(=O)N1c1ccc(F)cc1 (configuration not stated),.
COC(=O)c1ccc(C(=O)OC)c(N2C(=O)CC(Sc3ccccc3N)C2=O)c1 (configuration not stated),.
Cc1cc(C2CCCCC2)ccc1O,5.6
O=C1CC(NCC2CCCO2)C(=O)N1c1ccccc1 (configuration not stated),.
Cc1ccc(N2C(=O)CC(=O)N(c3ccc(C)c(C)c3)C2=S)cc1C,.
O=C(NCc1cccs1)c1nc2ncccn2n1,.
COc1ccc(C2Nc3ccccc3NC3=C2C(=O)CC(c2ccccc2)C3)cc1O (configuration not stated),.
COc1ccc2cccc3c2c1C=CC3=O,4.22
Cc1cc(NC(=O)CSc2nnc3c4ccccc4n(C)c3n2)no1,.
CCCCCOc1cccc(C2c3c(oc4ccccc4c3=O)C(=O)N2c2nccs2)c1 (configuration not stated),.
Cc1ccc(C(=O)CSc2nc(C)cc(=O)[nH]2)cc1,4.6
CC(=O)N1N=C(c2ccc(C)cc2)OC1c1cccnc1 (configuration not stated),.
CCc1cc(-c2[nH]ncc2-c2ccc(OC)cc2)c(O)cc1O,.
